Screening results deposited in PubChem by several laboratories.
esBAF inh = SWI/SNF esBAF complex inhibition. AID 602393. 350,000 tested, 2% active. mouse ES cells, Bmi1-luciferase knock-in reporter, 24 h; 100% = twice the neutral-well signal. reporter increase, % at 12.5 µM; in the data active means activation above about 40%; inconclusive means no clear call, values can overlap the other calls;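 further: 0% = median of the plate's neutral control wells and 100% = double that signal; a rise in the Bmi1 reporter signal indicates esBAF inhibition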
hcDAF-12 act = activators of H. contortus DAF-12 nuclear receptor; HEK293 hcDAF-12 lit1-tk-luc reporter, luminescence; 0% DMSO, 100% Δ7-dafachronic acid; activation, % at 6.8 µM; 370,000 tested, 1.4% active; AID 652067;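 active means activation above the mean of all tested compounds plus 3 SD, cut at about 5.5% in these data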;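 further: 100% = response to 3 µM Δ7-dafachronic acid high control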
ssDAF12 agonist = activators of S. stercoralis DAF-12 nuclear receptor | HEK293 ssDAF-12/GRIP1 lit1-tk-luc reporter, luminescence; % of 3 µM dafachronic acid response | activation, % at 6.8 µM | 370,000 tested, 1% active | AID 652126;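 active means activation above the mean over all tested compounds plus 3 SD, cut at about 0.9% in these data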;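 further: 0% = DMSO-only wells and 100% = 3 µM delta7-dafachronic acid wells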
hgDAF-12 ag = agonists of H. glycines DAF-12 nuclear receptor. AID 687014. 370,000 tested, 1.8% active. HEK293 GAL4-hgDAF12 UAS-luciferase reporter, agonist luminescence; normalized to butyrate control. activation, % at 6.8 µM;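 active means activation above a cutoff set at the mean of all screened compounds plus 3 SD, cut at about 10% in these data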;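 further: 0% = DMSO wells and 100% = sodium butyrate wells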
DAX1 inh = blocks DAX1 repression of SF-1 activated StAR promoter; HEK293T StAR-luciferase reporter, SF-1/DAX-1 repression relief; inhibition, % at 6.8 µM; 370,000 tested, 1.1% active; AID 652010;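 active means inhibition above the mean over all tested compounds plus 3 SD, cut at about 3.6% in these data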;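 further: 0% = DAX-1 cells with DMSO and 100% = cells lacking DAX-1 with DMSO; higher inhibition means more luminescence from relief of DAX-1 repression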
Wnt bcat act = activators of Wnt/beta-catenin signaling; activation, % at 9.35 µM; Wnt/beta-catenin reporter cell assay, activator, plate reader; 300,000 tested, 1.2% active; in the data active means activation above about 30%, passing the limit was not always enough; inconclusive means no clear call, values can overlap the other calls;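 further: 0% = neutral control wells and 100% = positive control wells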
Starred values were filed as active, the others as inactive; ? = inconclusive; · = no result shown. Sampled rows, rich in hits. Any-hit rate of the full collection: about 4.2%.

SMILES	esBAF inh	hcDAF-12 act	ssDAF12 agonist	hgDAF-12 ag	DAX1 inh	Wnt bcat act
CCn1cc(CN2CCN(Cc3ccccc3)C(CCO)C2)c2ccccc21 (stereo unspecified)	-4	5	0	1	0	1
O=c1c(-c2c(O)cc(O)c3c(=O)cc(-c4ccc(O)cc4)oc23)c(-c2ccc(O)cc2)oc2cc(O)cc(O)c12	3	-2	-1	-3	-1	-1
Cc1nn(-c2ccccc2)c2sc(C(=O)N3CCOCC3)cc12	44*	6.5*	1.3*	9	2	·
COc1ccc(S(=O)(=O)N(C)C[C@H]2OCCCC[C@H](C)Oc3ccc(NS(=O)(=O)c4cccs4)cc3C(=O)N([C@@H](C)CO)C[C@H]2C)cc1	0	·	·	·	·	·
COc1ccc(-c2nnc(-c3cc4ccccc4oc3=O)o2)cc1	12	1	-1	2	1	·
CCCC(=O)Nc1ccc2c(c1)OC[C@@H](C)N(Cc1cncnc1)C[C@@H](C)[C@@H](OC)CN(C)C2=O	-2	·	·	·	·	·
S=C(NCc1ccc(Cl)cc1)Nc1ccccc1Cl	·	0	-1	0	0	·
COc1ccc(Cl)cc1NC(=O)/C=C\C(=O)O	1	5	0.9*	1	-1	·
C[C@H]1CN([C@@H](C)CO)C(=O)Cc2cc(NC(=O)Cc3cn(C)c4ccccc34)ccc2O[C@H]1CN(C)S(=O)(=O)c1ccc(F)cc1	1	·	·	·	·	·
Cc1nn2cc(-c3cccc(Cl)c3)cnc2c1Cl	79*	1	-1	5	2	-1
O=C(COC(=O)c1c[nH]c2ccccc12)Nc1ccccc1	14	1	-1	2	0	-3
COCCNC(=O)C[C@@H]1C[C@@H]2c3cc(NC(=O)COC)ccc3O[C@@H]2[C@@H](CO)O1	3	·	·	·	·	·
CN(C)CCCNC(=O)C[C@H]1CC[C@@H]2[C@H](COc3ccc(NC(=O)c4ccccc4F)cc3C(=O)N2C)O1	14	·	·	·	·	·
Cc1c(C(=O)c2ccccc2)oc2ccc3ccccc3c12	40	2	-1	8	1	50*
C[C@@H]1CCCCO[C@H](CN(C)C(=O)c2ccccc2)[C@H](C)CN([C@@H](C)CO)C(=O)c2cc(NC(=O)Nc3ccc(F)cc3)ccc2O1	-2	·	·	·	·	·
Nc1ccc2oc3ccc(N)cc3c(=O)c2c1	26	5.6*	1	11*	4.2*	·
C[C@H]1CN([C@@H](C)CO)C(=O)c2cc(C#CC3CCCCC3)cnc2O[C@@H]1CN(C)S(C)(=O)=O	-1	·	·	·	·	·
N/C(=N\OC(=O)c1cc(Br)ccc1Cl)c1cccnc1	·	5	0	2	1	0
CC(=O)c1sc(NC(=O)COc2ccc(Cl)cc2Cl)nc1C	45*	1	-1	-2	-1	7
Cc1nc2ccccc2n1CC(O)COc1ccccc1Cl (stereo unspecified)	1	-3	-2	-4	-2	37*
Cc1ccc(Cn2cc(CN3CC(N4CCN(CCO)CC4)CS3(=O)=O)nn2)cc1 (stereo unspecified)	·	1	-2	-2	4.2*	-2
COc1ccc(NC(=O)c2ccc3c(c2)n(C)c(=O)n3C)cc1	15	-2	-2	0	0	0
COc1ccc2nc(NCc3cccnc3)sc2c1	36	0	-1	4	0	6
O=C(C[C@H]1CC[C@@H]2[C@H](COC[C@H](O)CN2C(=O)c2ccncc2)O1)NCc1cc(F)cc(F)c1	-1	·	·	·	·	·
COCc1nn2c(N)c(C#N)cnc2c1-c1ccccc1	0	-3	-1	0	0	-2
SMILES	esBAF inh	hcDAF-12 act	ssDAF12 agonist	hgDAF-12 ag	DAX1 inh	Wnt bcat act
Cc1cc(NCc2ccccc2)n2ncc(-c3ccccc3)c2n1	21	4	0.9*	9	4.1*	28
COc1ccccc1Cc1nc(-c2cccnc2)no1	·	-1	-1	2	-1	38*
Cc1ccc(C(=O)c2ccccc2C(=O)OCC(=O)Nc2ccc(SC(F)F)cc2)cc1	-1	-2	-1	-4	-1	-1
CC(C)(C)c1ccc(C(=O)NC(=S)N2CCCCCC2)cc1	·	-1	-1	1	-1	-3
COc1ccccc1OCc1nc2ccccc2[nH]1	12	3	0	8	3	64*
Cc1cc(C)c(C#N)c(SCC(=O)Nc2cc(C)on2)n1	82*	3	0	11*	3	2
O=C(OCC(=O)N1CCN(c2ccccc2)CC1)c1ccccc1NCCO	·	0	-1	-4	0	1
O=C(Cc1ccc(-c2ccccc2)cc1)Nc1ccccn1	43*	2	0	10	0	26
Cc1cc2c(cc1C)NC(=O)CC(c1ccccc1)=N2	·	0	0	12*	3	-2
NC(=O)CSc1nc2sc(-c3ccccc3)cc2c(=O)n1N	20	0	-1	2	0	·
CN(C(=O)CSc1nc2ccccc2c(=O)n1-c1ccccc1F)C1CCS(=O)(=O)C1 (stereo unspecified)	9	1	0.9*	-3	-1	4
O=C(C[C@H]1CC[C@H]2[C@@H](COC[C@@H](O)CN2C(=O)c2cccnc2)O1)NCc1ccccc1	1	·	·	·	·	·
COc1ccc2nc(N3CCC(C)CC3)c(C#N)cc2c1	64*	-1	0	5	0	·
O=C(C[C@H]1CC[C@@H]2[C@H](COC[C@@H](O)CN2Cc2nccs2)O1)NCc1ccccc1	0	·	·	·	·	·
Cc1ccccc1NC(=O)CSc1nnc(-c2ccccn2)o1	6	1	-1	2	0	8
N#Cc1ccc(C(=O)NC2=NCCS2)cc1	48*	2	-1	4	1	13
O=c1[nH]c2ccccc2nc1CCc1ccccc1	·	0	-1	6	1	31*
O=C(CN1C(=O)NC2(CCCC2)C1=O)Nc1nc2ccccc2s1	18	5.8*	1	5	1	5
CCc1ccc(-c2ccc(C(=O)C(F)(F)F)[nH]2)cc1	0	3	0	13*	2	·
COc1ccc(S(=O)(=O)N(C)C[C@H]2OCCCC[C@H](C)Oc3ccc(NC(=O)Nc4ccccc4)cc3C(=O)N([C@@H](C)CO)C[C@H]2C)cc1	-1	·	·	·	·	·
Cc1ccccc1OCC(=O)OCC(=O)NCc1ccc2c(c1)OCO2	-4	1	1.2*	2	-1	-1
CCOC(=O)Nc1ccc2c(C)cc(=O)oc2c1	43*	2	-1	11*	1	28
Cc1cc(C(=O)COC(=O)c2n[nH]c3ccccc23)c(C)n1C	-27	8.1*	1.2*	17*	4.5*	·
